Drawing on PubChem BioAssay (NCATS), this text covers activity change, negative = inhibition, Potency and outcome for nine molecules.

Unmarked numbers belong to inactive results. Results filed as inconclusive are left out. The source made the active and inactive calls. Unless noted, calls follow the shape of the dose curve; as a rule, active = well fitted curve in either direction with a large enough effect (not every such curve was filed as active); inconclusive = small, poorly fitted or top-dose-only effect, or another doubt; inactive = flat fitted curve, though single readings scatter.

Assay [1] is described as follows: AP1 Signaling Pathway (AID 357). Also: % is scaled to controls: 0 for no effect and ±100 for the full control effect. Conditions: ME-180 AP-1-bla reporter, EGF-induced, beta-lactamase ratio, 5 h; at 17.2 µM (top of the series) unless noted. The method, boiled down: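 ME-180 cells with beta-lactamase reporter under AP-1 response element, stimulated with EC50 EGF; compounds tested in titration series, 5 h at 37 °C. CCF4 substrate added 2.5 h at room temperature; 460/530 nm emission ratio gave %activity and AC50.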

A short description of assay [2]: NFAT Signaling Pathway (AID 444).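 Also: carbachol stimulus at about its EC50 of 1 µM final; % is scaled to controls: 0 for no effect and ±100 for the full control effect.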 The note with it: Jurkat NFAT-bla M1, carbachol, beta-lactamase ratio, 5 h; at 17.2 µM (top of the series) unless noted. The method, boiled down: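 Jurkat cells carrying an NFAT-driven β-lactamase reporter and co-transfected muscarinic M1 receptor were treated with compound plus carbachol (1 uM final, an EC50 level) for 5 h at 37 °C. CCF4 loading followed for 1 h at RT; 460/530 nm ratio gave %activity.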

Assay [3] concerns the target Glucocorticoid receptor (Homo sapiens) (UniProt P04150). Nature of the assay: GR-GFP Redistribution (AID 450;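 active = compounds whose dose series gives a full or clear partial fitted curve of increased nuclear translocation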; also: potency is read from the fitted curve at half-maximal effect).
The target is the same in assay [4]. The assay can be described thus: GR-EFC Redistribution (AID 451; calls by dose curve; also: potency is read from the fitted curve at half-maximal effect). Conditions: CHO-K1 GR-EFC translocation, beta-gal luminescence, 2 h. In outline: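 CHO-K1 cells stably expressing nuclear-localized β-gal enzyme acceptor and GR fused C-terminally to the enzyme donor fragment; ligand-driven nuclear translocation restores β-gal by complementation. Compounds titrated up to 46 uM final, 2 h at 37 °C; luminescence read.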

The target of assay [5] is 3',5'-cyclic-AMP phosphodiesterase 4B (Homo sapiens) (UniProt Q07343). Nature of the assay: qHTS Assay for Inhibitors of PDE-IV (AID 607; active = well fitted activation curve with a large enough effect in the main read-out, with a control signal flat, not every such curve was filed as active; also: % of control where 0% means no effect). The method, boiled down:
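ACTOne HEK293 cells carry a modified cAMP-gated CNG channel and express endogenous PDE4; plated 1000 cells/well, compounds up to 22.9 uM final. Membrane-potential dye fluorescence (ex 535/em 590) was read; parental cells received 10 uM forskolin + 100 uM RO 20-1724.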

Assay [6] has as its target Cytochrome P450 3A4 (Homo sapiens) (UniProt P08684). The assay can be described thus: qHTS Assay for Activators of Cytochrome P450 3A4 (AID 885; active = well fitted curve in the direction sought with a large enough effect; an effect the other way counts as inactive or inconclusive; also: nearly all actives have a fitted effect of over 65% in size). The method, boiled down: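 20nM CYP3A4 + 25uM Luciferin-PPXE (=KM), 200mM KPO4; cpd 10 min RT; NADPH regen, 60 min RT; stop w/ detection buffer, 20 min; luminescence. Normalized to 57 uM ketoconazole.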
(Quantitative high-throughput screening tests each substance at several concentrations.)

The target of assay [7] is Cytochrome P450 2D6 (Homo sapiens) (UniProt P10635). Nature of the assay: qHTS Assay for Inhibitors and Substrates of Cytochrome P450 2D6 (AID 891; active = well fitted curve in the direction sought with a large enough effect; an effect the other way counts as inactive or inconclusive; also: potency is read from the fitted curve at half-maximal effect; nearly all actives have a fitted effect of over 60% in size). In outline: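 Human CYP2D6 (5 nM) with 30 uM Luciferin-ME EGE (at Km) in 100 mM KPO4, compound preincubated 10 min, then NADPH regeneration system for 60 min at room temperature. Luciferin read by luminescence; normalized to 1.43 uM quinidine.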
Chain of Cytochrome P450 2D6 (Homo sapiens) (P10635 whole entry, looked up): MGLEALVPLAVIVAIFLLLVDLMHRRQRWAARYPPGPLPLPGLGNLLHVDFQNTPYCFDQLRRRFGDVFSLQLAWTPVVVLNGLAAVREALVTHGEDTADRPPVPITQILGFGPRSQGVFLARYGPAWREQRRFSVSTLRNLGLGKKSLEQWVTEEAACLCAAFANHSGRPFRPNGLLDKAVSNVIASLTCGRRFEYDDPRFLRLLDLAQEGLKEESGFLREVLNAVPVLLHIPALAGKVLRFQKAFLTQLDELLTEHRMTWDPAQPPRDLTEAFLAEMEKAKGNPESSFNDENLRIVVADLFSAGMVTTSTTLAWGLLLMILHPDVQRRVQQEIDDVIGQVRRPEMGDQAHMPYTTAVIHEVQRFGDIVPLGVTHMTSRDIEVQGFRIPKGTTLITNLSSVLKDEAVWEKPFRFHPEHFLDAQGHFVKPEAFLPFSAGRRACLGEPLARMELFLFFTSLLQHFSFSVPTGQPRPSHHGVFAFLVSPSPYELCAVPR

The nature of assay [8]: qHTS Assay for Identification of Small Molecule Antagonists for NFkB Signaling Pathway (AID 895; active = well fitted inhibition curve with a large enough effect in the signal ratio, with a control signal flat, not every such curve was filed as active; the % refers to the signal ratio; also: % is scaled to controls: 0 for no effect and ±100 for the full control effect). The method, boiled down:
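NFkB-bla ME-180 cervical carcinoma cells with beta-lactamase reporter under NFkB response element; compounds added, then TNF alpha at 10 pM final (EC50), 5 h at 37 C. LiveBLAzer substrate 2 h, room temperature; emission 460/530 nm at 405 nm excitation.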

Assay [9] in a line: qHTS Assay for Identification of Small Molecule Agonists for Thrombopoietin (TPO) Signaling Pathway (AID 917; active = well fitted curve in the direction sought with a large enough effect; an effect the other way counts as inactive or inconclusive; also: % is scaled to controls: 0 for no effect and ±100 for the full control effect). In outline: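 IL-3-dependent murine pro-B Ba/F3 cells, stably transfected with human TPO receptor and GpIIb-promoter luciferase, are incubated 24 hrs at 37 C with test compound and 26 pM TPO; luciferase signal is read after 10 min at room temperature.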
For assay [10], the target named is Pyruvate kinase (Leishmania mexicana) (UniProt Q27686). The assay can be described thus: qHTS Validation Assay for Inhibitors of Leishmania Mexicana Pyruvate Kinase (AID 945; active = well fitted curve in the direction sought with a large enough effect; an effect the other way counts as inactive or inconclusive;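 also: 0% = DMSO only neutral control wells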). In outline:
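LmPYK E451W 0.2 nM; 0.5 mM PEP, 0.1 mM ADP, 7 mM MgCl2, 50 mM KCl, imidazole pH 7.2, 0.01% Tween 20, 0.05% BSA; 1 h RT; PKLight luminescence; DMSO-normalized.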

In assay [11] the target is Pyruvate kinase PKM (Homo sapiens) (UniProt P14618). Nature of the assay: qHTS Assay for Activators of Human Muscle Pyruvate Kinase (AID 954; active = well fitted curve in the direction sought with a large enough effect, not every such curve was filed as active;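 also: 0% = uninhibited enzyme and -100% = no enzyme or full thiadiazolimine inhibition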). In outline: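 Luminescence from a luciferase ATP-detection/stop reagent reported PKM2 activity. Reactions contained 0.1 nM purified human enzyme, 0.5 mM PEP, 0.1 mM ADP and 7 mM MgCl2 at pH 7.2, run 1 h at RT.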
Chain of Pyruvate kinase PKM (Homo sapiens) (P14618 whole entry, looked up): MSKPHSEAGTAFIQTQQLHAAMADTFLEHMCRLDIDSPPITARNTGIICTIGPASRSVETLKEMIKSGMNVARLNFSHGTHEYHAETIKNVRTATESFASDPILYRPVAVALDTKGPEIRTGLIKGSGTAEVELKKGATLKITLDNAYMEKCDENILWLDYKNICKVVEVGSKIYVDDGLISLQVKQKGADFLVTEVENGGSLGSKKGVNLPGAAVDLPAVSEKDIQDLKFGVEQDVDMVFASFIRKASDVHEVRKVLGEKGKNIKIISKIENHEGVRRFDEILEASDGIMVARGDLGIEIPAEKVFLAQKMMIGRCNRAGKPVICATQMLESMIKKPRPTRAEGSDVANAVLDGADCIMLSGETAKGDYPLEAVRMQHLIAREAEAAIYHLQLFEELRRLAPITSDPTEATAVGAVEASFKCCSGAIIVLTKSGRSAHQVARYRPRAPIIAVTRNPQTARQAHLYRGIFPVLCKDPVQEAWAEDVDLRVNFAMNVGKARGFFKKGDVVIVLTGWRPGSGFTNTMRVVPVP
In assay [12] the target is Alpha-galactosidase A (Homo sapiens) (UniProt P06280). Nature of the assay: Counterscreen for Glucocerebrosidase Inhibitors: qHTS Assay for Human alpha-Galactosidase at pH 4.5 (AID 992; active = well fitted curve in the direction sought with a large enough effect; an effect the other way counts as inactive or inconclusive; also: 0% is about no effect). In outline: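 Enzyme at 2 nM final was combined with compound (0.7 nM to 77 uM) and 80 uM 4-methylumbelliferyl alpha-D-galactopyranoside in 50 mM citric acid, 0.005% Tween-20, pH 4.5. After 20 min at room temperature, fluorescence was read (Ex 365/Em 440 nm); AC50 came from Hill fits.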
Chain of Alpha-galactosidase A (Homo sapiens) (P06280 whole entry, looked up): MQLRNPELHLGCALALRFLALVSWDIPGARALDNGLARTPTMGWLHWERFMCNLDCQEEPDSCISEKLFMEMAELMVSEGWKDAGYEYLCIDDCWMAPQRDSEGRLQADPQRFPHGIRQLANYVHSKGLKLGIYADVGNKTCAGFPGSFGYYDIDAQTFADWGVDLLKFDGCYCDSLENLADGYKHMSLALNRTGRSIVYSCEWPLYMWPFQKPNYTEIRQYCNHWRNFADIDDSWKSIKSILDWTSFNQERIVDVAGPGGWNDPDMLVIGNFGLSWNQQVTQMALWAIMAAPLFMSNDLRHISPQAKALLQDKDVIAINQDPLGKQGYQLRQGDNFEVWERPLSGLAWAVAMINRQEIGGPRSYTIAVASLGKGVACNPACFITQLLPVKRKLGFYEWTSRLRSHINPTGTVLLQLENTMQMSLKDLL
Background: Counterscreens check selectivity or assay interference.

Assay [13] has as its target alpha-glucosidase (Oryza sativa, rice) (UniProt Q653V4). Nature of the assay: Counterscreen for Glucocerebrosidase Inhibitors: qHTS Assay for Rice alpha-Glucosidase at pH 5.0 (AID 997; active = well fitted curve in the direction sought with a large enough effect; an effect the other way counts as inactive or inconclusive;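 also: 0% = full activity with enzyme and -100% = basal without enzyme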). The method, boiled down: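 Rice alpha-glucosidase (4 nM final) with 400 uM 4-methylumbelliferyl-alpha-D-glucopyranoside in citrate buffer pH 5.0, 20 min at room temperature, stopped at pH 10; fluorescence 365/440 nm, compounds 0.7 nM–77 uM, AC50 from Hill fits.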

For assay [14], the target named is Mitogen-activated protein kinase 10 (Mus musculus) (UniProt Q61831). Nature of the assay: JNK3 AlphaScreen Assay (AID 530). The method, boiled down: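 JNK3 came from HepG2 lysates pre-activated with IL-1beta and TNF-alpha and phosphorylated biotinylated GST-cJun (1-79) at 10 uM ATP, pH 7.6, room temperature. Compounds were titrated. AlphaScreen signal used anti-phospho-cJun (Ser73) antibody.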
On the technique in general: Alpha assays give light when donor and acceptor beads are brought close together.

Assay [15] concerns the target Guanine nucleotide-binding protein G(i) subunit alpha-1 (Homo sapiens) (UniProt P63096). Nature of the assay: qHTS Assay for Inhibitors of RGS12 GoLoco Motif Activity (Green Fluorophore) (AID 879; active = well fitted curve in the direction sought with a large enough effect; an effect the other way counts as inactive or inconclusive;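 also: 0% = labeled peptide with Gαi1 and full inhibition = labeled peptide alone without protein; negative values mean loss of peptide binding seen as reduced polarization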). The method, boiled down: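 Fluorescence polarization assay: 50 nM Gαi1 with 10 nM FITC-labeled RGS12 GoLoco peptide in 10 mM Tris pH 7.5, 150 mM NaCl, 0.1 mM GDP, 0.05% NP40, 10 min at room temperature with compound.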

For assay [16], the target named is Muscarinic acetylcholine receptor M1 (Rattus norvegicus) (UniProt P08482). The assay can be described thus: qHTS Assay for Antagonists of Acetylcholine Muscarinic M1 Receptor: Kinetic Measurement of Intracellular Calcium Response (AID 943; active = well fitted curve in the direction sought with a large enough effect; an effect the other way counts as inactive or inconclusive;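 also: Fluo-4 calcium signal as peak divided by basal fluorescence over 4 min; nearly all actives have a fitted effect of over 75% in size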). The method, boiled down:
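Intracellular calcium flux, recorded with Fluo-4 in a kinetic plate reader, served as signal; the response to carbachol at EC80 (100 nM final) was taken as maximal over minimal fluorescence after a 10 min compound pre-incubation in rat M1-CHO cells.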

Chain of Pyruvate kinase (Leishmania mexicana) (Q27686 2-499 E452W): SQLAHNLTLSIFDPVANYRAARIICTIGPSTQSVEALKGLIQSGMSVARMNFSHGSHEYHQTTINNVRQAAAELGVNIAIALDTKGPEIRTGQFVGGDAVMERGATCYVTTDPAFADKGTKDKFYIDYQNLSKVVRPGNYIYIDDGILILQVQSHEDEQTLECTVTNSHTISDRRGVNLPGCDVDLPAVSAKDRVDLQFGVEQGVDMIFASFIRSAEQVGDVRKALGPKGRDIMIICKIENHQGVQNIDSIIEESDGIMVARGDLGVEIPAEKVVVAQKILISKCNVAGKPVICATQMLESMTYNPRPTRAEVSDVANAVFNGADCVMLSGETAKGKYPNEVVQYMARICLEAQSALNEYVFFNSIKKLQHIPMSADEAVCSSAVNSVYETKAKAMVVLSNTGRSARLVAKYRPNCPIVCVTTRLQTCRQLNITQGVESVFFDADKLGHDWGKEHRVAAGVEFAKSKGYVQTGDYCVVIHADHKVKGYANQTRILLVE
Chain of Glucocorticoid receptor (Homo sapiens) (P04150 whole entry, looked up, the tested form may be a part): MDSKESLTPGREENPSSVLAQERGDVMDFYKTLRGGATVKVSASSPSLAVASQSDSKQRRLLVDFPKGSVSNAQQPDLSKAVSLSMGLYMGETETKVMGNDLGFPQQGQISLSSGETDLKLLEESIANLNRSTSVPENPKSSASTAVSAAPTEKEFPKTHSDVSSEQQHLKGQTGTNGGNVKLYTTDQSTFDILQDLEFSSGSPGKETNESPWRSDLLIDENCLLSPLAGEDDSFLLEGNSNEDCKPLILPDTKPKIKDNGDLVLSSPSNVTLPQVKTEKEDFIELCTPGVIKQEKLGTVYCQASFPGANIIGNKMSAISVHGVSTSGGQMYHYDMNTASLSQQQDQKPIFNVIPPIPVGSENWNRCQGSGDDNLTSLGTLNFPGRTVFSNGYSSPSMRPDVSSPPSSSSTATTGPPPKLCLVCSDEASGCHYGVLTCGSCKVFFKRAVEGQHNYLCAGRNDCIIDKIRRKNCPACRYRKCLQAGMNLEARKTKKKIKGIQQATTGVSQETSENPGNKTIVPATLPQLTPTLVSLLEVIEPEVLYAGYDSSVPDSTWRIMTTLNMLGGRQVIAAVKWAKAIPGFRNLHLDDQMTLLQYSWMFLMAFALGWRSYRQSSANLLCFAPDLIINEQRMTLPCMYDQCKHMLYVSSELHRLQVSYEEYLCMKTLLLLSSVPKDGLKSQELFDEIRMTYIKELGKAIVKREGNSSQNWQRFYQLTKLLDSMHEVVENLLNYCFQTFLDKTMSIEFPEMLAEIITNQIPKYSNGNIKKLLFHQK
Chain of 3',5'-cyclic-AMP phosphodiesterase 4B (Homo sapiens) (Q07343 whole entry, looked up): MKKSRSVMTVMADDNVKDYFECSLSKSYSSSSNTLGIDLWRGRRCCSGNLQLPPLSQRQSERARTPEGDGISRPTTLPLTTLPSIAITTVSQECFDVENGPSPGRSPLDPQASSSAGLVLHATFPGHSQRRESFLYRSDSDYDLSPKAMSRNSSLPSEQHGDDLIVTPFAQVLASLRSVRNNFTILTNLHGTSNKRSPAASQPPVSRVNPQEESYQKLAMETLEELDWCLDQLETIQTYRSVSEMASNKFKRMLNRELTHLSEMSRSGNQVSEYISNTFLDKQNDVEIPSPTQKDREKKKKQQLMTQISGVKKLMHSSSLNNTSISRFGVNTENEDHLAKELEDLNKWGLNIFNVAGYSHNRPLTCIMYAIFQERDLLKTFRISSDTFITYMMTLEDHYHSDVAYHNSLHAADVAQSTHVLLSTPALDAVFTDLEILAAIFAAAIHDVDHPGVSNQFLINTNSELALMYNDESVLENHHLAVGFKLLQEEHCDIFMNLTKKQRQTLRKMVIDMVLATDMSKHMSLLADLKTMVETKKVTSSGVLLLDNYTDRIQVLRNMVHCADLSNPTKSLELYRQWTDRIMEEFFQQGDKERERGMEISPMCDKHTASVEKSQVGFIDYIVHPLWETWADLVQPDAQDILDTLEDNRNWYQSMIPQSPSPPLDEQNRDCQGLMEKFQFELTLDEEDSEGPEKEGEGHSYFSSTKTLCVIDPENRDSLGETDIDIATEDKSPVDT
Chain of Muscarinic acetylcholine receptor M1 (Rattus norvegicus) (P08482 whole entry, looked up): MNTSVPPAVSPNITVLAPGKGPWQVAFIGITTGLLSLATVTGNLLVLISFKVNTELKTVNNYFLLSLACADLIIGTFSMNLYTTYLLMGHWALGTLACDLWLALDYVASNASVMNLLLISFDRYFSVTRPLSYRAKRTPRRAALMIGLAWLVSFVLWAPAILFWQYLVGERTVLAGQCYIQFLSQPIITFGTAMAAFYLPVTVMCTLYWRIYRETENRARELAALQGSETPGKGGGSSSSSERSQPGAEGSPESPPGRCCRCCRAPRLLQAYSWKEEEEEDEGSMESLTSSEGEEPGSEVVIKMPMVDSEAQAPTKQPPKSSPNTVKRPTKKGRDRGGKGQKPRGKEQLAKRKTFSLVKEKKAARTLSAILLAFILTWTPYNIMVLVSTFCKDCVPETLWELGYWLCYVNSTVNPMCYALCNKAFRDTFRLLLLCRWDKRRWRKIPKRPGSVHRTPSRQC
Chain of Cytochrome P450 3A4 (Homo sapiens) (P08684 whole entry, looked up): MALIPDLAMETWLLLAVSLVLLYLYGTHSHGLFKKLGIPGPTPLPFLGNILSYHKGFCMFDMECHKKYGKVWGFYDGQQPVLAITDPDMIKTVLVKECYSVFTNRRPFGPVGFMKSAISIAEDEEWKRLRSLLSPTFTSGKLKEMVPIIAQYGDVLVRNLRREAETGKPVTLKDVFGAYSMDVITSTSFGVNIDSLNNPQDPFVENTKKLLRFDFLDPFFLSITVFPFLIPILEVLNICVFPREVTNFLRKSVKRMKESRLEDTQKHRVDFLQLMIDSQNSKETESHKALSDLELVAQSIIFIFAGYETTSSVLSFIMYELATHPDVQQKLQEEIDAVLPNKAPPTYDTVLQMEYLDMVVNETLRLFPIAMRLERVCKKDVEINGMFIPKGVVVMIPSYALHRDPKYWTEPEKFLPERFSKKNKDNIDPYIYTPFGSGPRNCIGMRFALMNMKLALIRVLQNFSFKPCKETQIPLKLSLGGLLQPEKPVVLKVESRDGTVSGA
Chain of Guanine nucleotide-binding protein G(i) subunit alpha-1 (Homo sapiens) (P63096 whole entry, looked up): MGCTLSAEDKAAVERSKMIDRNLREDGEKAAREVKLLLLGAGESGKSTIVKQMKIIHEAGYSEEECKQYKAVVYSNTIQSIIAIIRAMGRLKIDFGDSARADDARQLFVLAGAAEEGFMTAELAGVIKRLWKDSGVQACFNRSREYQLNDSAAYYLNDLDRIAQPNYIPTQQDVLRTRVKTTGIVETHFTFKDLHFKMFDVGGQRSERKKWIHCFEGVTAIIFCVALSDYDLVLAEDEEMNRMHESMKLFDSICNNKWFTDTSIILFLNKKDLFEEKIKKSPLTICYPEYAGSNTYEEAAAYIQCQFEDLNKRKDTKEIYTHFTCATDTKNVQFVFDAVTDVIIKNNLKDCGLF

With `CCCN1C[C@@H](CSC)C[C@H]2c3cccc4[nH]cc(c34)C[C@@H]21`, the activity change, negative = inhibition in assay [1] was 10.4% [at 38 µM]; in [2], -24.1% [at 38 µM]. In addition, the Potency was above 46 µM in assay [3], above 46 µM in assay [4] and 0.1 µM (active) in assay [7]. In addition, the Potency entry in assay [5], in assay [6], in [8], in [9] and in assay [10] was “inactive” in each case. Moreover, the call in [11], in assay [12] and in assay [13] was inactive.
Regarding `CN(C)CCCO[C@H]1[C@H]([C@H](O)CO)O[C@H]2OC(C)(C)O[C@@H]21`, the activity change, negative = inhibition was 6.88% [at 38 µM] in assay [1] and 5.42% [at 38 µM] in assay [2]. Moreover, the Potency in assay [3] and in assay [4] was above 46 µM in each case. The Potency result in assay [14], in assay [5], in [16] and in [10] was “inactive” each time. Further, the molecule was classed as inactive in assay [15], in [11], in assay [12] and in assay [13].
`Cc1nn(-c2cccc(Cl)c2)c2c1C(c1ccncc1)C(C#N)=C(N)O2` (stereo not given): the activity change, negative = inhibition was 17.6% in assay [1] and -16.8% in assay [2]. In addition, the Potency in assay [3] is above 20.6 µM.
In the case of `CCOC(=O)C1=C(N)n2c(s/c(=C\c3cccnc3)c2=O)=C(C(=O)OC)C1c1cccnc1` (stereo not given), the results for the activity change, negative = inhibition in assay [1] and in assay [2] were -8.91% and 23.6%, respectively. Besides, the Potency in assay [3] was above 20.6 µM.
`CCCCCCCCCC(=O)N[C@@H](CN1CCOCC1)[C@@H](O)c1ccccc1`: the activity change, negative = inhibition was 5.88% [at 38 µM] in [1] and 1.34% [at 38 µM] in [2]. In addition, the Potency in assay [3] and in assay [4] was above 46 µM in each case. For the same molecule, the Potency result in [14], in assay [5], in [9], in assay [16] and in assay [10] was “inactive” each time. Moreover, the result in [11], in [12] and in assay [13] was inactive.
Turning to `COc1ccc(N(CN2C(=O)C3C4C=CC(C4)C3C2=O)C(=O)c2ccco2)cc1` (stereo not given), the activity change, negative = inhibition in [1] is -8.5%; in assay [2], 12.6%. Further, in [3], the Potency is above 20.6 µM.
For `COc1cc2c(cc1OC)C1(CCCC1)C(N)=C2C#N`, in that order: -17.7%, -1.71% and above 20.6 µM.
For `COCc1cc(C)nc(SCC(=O)Nc2ccc(C)c(C)c2)c1C#N`, in that order: 2.07%, 3.23% and above 20.6 µM.
For `COc1ccc(Cn2ccnc2)cc1Br`, in that order: 4.25%, -14% and above 20.6 µM.
